Experimental findings from PubChem BioAssay AID504834 (National Center for Advancing Translational Sciences (NCATS), 2011) are described below.

In all, about 320,000 compounds went through this assay and about 22,000 (6.9%) were called active. Entries that show only a call come without a potency. Roughly 27% stayed inconclusive and do not appear here. Calls follow the shape of the dose curve; as a rule, active = well fitted inhibition curve with a large enough effect; inconclusive = small, poorly fitted or top-dose-only effect, or another doubt; inactive = no such curve, though single readings can be large or run the other way. For the sample, actives were picked, then their nearest neighbours and some compounds at random.
Potency is read from the fitted curve at half-maximal effect.

The assay is described as follows: Primary qHTS for delayed death inhibitors of the malarial parasite plastid, 96 hour incubation. The note with it: P. falciparum luciferase reporter growth; series mostly up to 28.7 µM. A digest of the protocol:
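Delayed-death screen, second-generation endpoint: infected erythrocytes, 2% hematocrit, 0.05% parasitemia final; 96 hours at 37 C, 5% CO2; luciferase detection reagent; luminescence decrease equals reduced growth.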
(In qHTS, concentration-response curves come from the screen itself.)
Consider `CN(Cc1ccccc1)C(=O)COc1ccccc1`, for which the Potency entry was “inactive”.
As for `CCN(CC)CCC(c1cc(OC)c(OC)c(OC)c1)c1c(OC)cc(OC)c2c(-c3ccccc3)cc(=O)oc12` (stereo not given), the figure is 2.94 µM (active); as for `CC(C)COc1ccc(C(=O)OCC(=O)NCCC2=CCCCC2)cc1`, “inactive”; as for `CCOc1ccc(CN2CCN(Cc3ccc4cc(F)ccc4n3)CC2CCO)cc1` (stereo not given), 13.1 µM (active).
Take `Cc1ccc(OCC(=O)NCCCNC(=O)c2cccnc2)cc1C`: the Potency result was “inactive”.
On to `CCOc1ccc(S(=O)(=O)NCc2ccc3c(c2)OCO3)cc1C`, for which the Potency entry is “inactive”.
Take `Cc1ccc(C(CNC(=O)Nc2ccccc2)N2CCN(C)CC2)cc1` (stereo not given): the Potency entry is “inactive”.
Consider `CC(=O)OCCOCn1cnn2c(=O)c(Br)c(C)nc12`, for which the Potency entry is “inactive”.
With `COc1ccc(-c2nnc(SCC(=O)c3ccco3)n2-c2ccccc2)cc1` the entry was “inactive”; with `N/C(=N\OC(=O)N1c2ccccc2Sc2ccccc21)c1ccc(Br)cc1`, 10.4 µM (active).
In the case of `O=C(Cn1nc(Cc2cccnc2)c2ccccc2c1=O)NCC1CCCO1` (stereo not given), the Potency is 9.28 µM (active).
As for `CCCc1cc(=O)oc2c(C)c(OCC(=O)NCc3ccccn3)ccc12`, the entry is “inactive”; as for `OCCN1CCN(c2nnc(-c3ccccc3)c3ccccc23)CC1`, “inactive”.
For `COc1ccccc1-n1c(SCC(=O)Nc2cccc(C(=O)O)c2)nnc1-c1ccccc1O`, the Potency result was “inactive”.
As for `CCOc1ccc(CN2CCN(Cc3c[nH]c4ccccc34)CC2)cc1`, the entry is “inactive”; as for `NC(=O)Nc1cccc(C(F)(F)F)c1`, “inactive”; as for `Cc1cc(C)cc(N(CC(=O)NCC2CCCO2)S(=O)(=O)c2c(C)noc2C)c1` (stereo not given), “inactive”.
With `CC(C)(C)n1cnnc1Sc1ccc([N+](=O)[O-])cn1` the figure was 1.65 µM (active); with `COc1ccc(NC(=O)CCC(=O)Nc2cc(OC)c(NC(=O)c3ccco3)cc2OC)c(OC)c1`, “inactive”.
As for `COC(=O)c1ccc(CNC(=O)c2ccc3oc(C(C)C)nc3c2)cc1`, the Potency result is “inactive”.
With `C/C(=N\NC(=O)c1ccoc1C)c1ccccc1O`, the Potency entry is “inactive”.
With `CC1CCCCC12NC(=O)N(CC(=O)Nc1ccc(S(=O)(=O)Nc3ncccn3)cc1)C2=O` (stereo not given) the entry was “inactive”; with `NCCCCC(N)C(=O)O` (stereo not given), “inactive”; with `CSc1nc(C)nc2c1c(=O)n(C)c(=O)n2C`, “inactive”.
As to `COc1ccccc1NC(=O)Nc1nc(CC(=O)Nc2ccccc2F)cs1`, the Potency result was “inactive”.
With `CCOCCn1c(-c2ccccc2)nc2ccccc21` the entry was “inactive”.
For `COc1ccc(CNC(=O)c2cc(=O)c3c(C)cc(C)cc3o2)cc1`, the Potency entry was “inactive”.
On to `CCOc1cc(N2CCOCC2)c(OCC)cc1NC(=O)COC(=O)[C@H](Cc1c[nH]c2ccccc12)NC(C)=O`, for which the Potency result is “inactive”.
On to `O=C(Nc1nc(-c2ccc(-c3ccccc3)cc2)cs1)c1cnccn1`, for which the Potency result was “inactive”.
With `Cc1cccc(N2CCN(C(C)C(=O)N3CCc4ccccc43)CC2)c1C` (stereo not given), the Potency entry was “inactive”.
As for `Cc1cc(C)cc(C(=O)NCCN2CCOCC2)c1`, the entry is “inactive”; as for `CN(Cc1cccs1)C(=O)CN1C(=O)c2ccccc2S1(=O)=O`, “inactive”.
`CCCc1nc2c(c(=O)c3ccccc3n2C)c(=O)n1C1CCCCCC1`: the Potency was 14.7 µM (active).
In the case of `COc1ccc(Cl)cc1NS(=O)(=O)c1cccc(C(=O)NCC2CCCO2)c1` (stereo not given), the Potency result is “inactive”.
With `COC(=O)C1=C(Nc2ccc(C)cc2)C=C(C)C(C(=O)OC)C1c1ccc(F)cc1` (stereo not given) the figure was 11.7 µM (active); with `O=C(NCc1ccccn1)c1c(O)c2c([nH]c1=O)CCCC2`, 7.38 µM (active); with `CC1CCN(C(=S)NC(=O)c2ccccc2Br)CC1`, “inactive”.
Regarding `O=C(CCc1nnc2ccc(NCCCN3CCCC3=O)nn12)NCc1ccccc1Cl`, the Potency result is “inactive”.
With `CCOC(=O)CNC(=O)CN1C(=O)CCSc2ccccc21`, the Potency was 11.7 µM (active).
As for `CCOC(=O)c1cccc(NC(=O)CN2C(=O)C3CC=CCC3C2=O)c1` (stereo not given), the entry is “inactive”.
With `COC(=O)c1cc(N2CCNCC2)nc2ccccc12` the entry was “inactive”; with `CCOC(=O)c1sc(NC(=O)C2CSC3(C)CCC(=O)N23)nc1C` (stereo not given), “inactive”; with `COc1ccc(C(=O)Oc2cc(/C=N/NS(=O)(=O)c3ccc(C)cc3)ccc2OC)cc1`, “inactive”.
Regarding `O=C(Nc1ccc2c(c1)OCCO2)C1CCCN(c2ncccn2)C1` (stereo not given), the Potency entry was “inactive”.
In the case of `c1ccc2c(c1)CSc1sccc1C2=C1CCNCC1`, the Potency was 10.4 µM (active).
With `CCOC(CNC(=O)C(=O)NCC(c1ccco1)N1CCN(c2ccc(OC)cc2)CC1)OCC` (stereo not given) the entry was “inactive”; with `O=C(O)C1CCCCC1C(=O)N1CCN(S(=O)(=O)c2ccc(F)cc2)CC1` (stereo not given), “inactive”.
With `Cc1ccc(NC(=S)N/N=C2/CCCc3c(C)cc(C)cc32)cc1` the entry was “inactive”; with `Cc1ccc(S(=O)(=O)N2CC(O)C[C@H]2C(=O)OCC(=O)Nc2ccc(N3CCOCC3)cc2)cc1C` (stereo not given in full), “inactive”.
As for `CCN1CCN(C(c2cccnc2)c2cc(Cl)c3cccnc3c2O)CC1` (stereo not given), the figure is 10.4 µM (active); as for `Cc1nc([N+](=O)[O-])cn1CC(=O)Nc1ccc(Cl)cc1`, “inactive”; as for `CCNC(=O)Nc1ccc(S(=O)(=O)Nc2cnc(C)nc2C)cc1`, “inactive”.
Regarding `OCC[C@H]1C[C@H](O)[C@@H](O)[C@]2(CCc3ccccc3O2)O1`, the Potency entry is “inactive”.
With `COc1ccccc1CNC(=O)CCCn1c(=O)c2ccccc2n(CC(=O)NC2CCCC2)c1=O` the figure was 4.65 µM (active).
Regarding `Cn1c(=O)c2sccc2n(Cc2ccc(Br)cc2)c1=O`, the Potency entry is “inactive”.
As for `COc1ccc(N2CCN(CCNC(=O)CCN3C(=O)COc4ccccc43)CC2)cc1`, the entry is “inactive”.
As for `CC(=O)NCCC(=O)Nc1cc(S(=O)(=O)N2CCCCC2)ccc1Oc1cccc(C)c1`, the entry is “inactive”; as for `COCCOC1CCN(C(=O)c2ccc(OC)c(OC3CCN(C(C)C)CC3)c2)CC1`, “inactive”; as for `Cc1cccc(-c2nc(CS(=O)CC(=O)NC(C)CCc3ccccc3)c(C)o2)c1` (stereo not given), “inactive”.
As for `CCCCSc1nnc2c(n1)OC=Nc1ccccc1-2`, the entry is “inactive”; as for `CCOC(=O)N1CCN(S(=O)(=O)N2CCCC(C(=O)NCCCN3CCC(C)CC3)C2)CC1` (stereo not given), “inactive”; as for `CC(O)c1nc2c(c(=O)n(C)c(=O)n2C)n1C` (stereo not given), “inactive”.
For the compound `CCn1c(SC(C)C(=O)Nc2ccc(N3CCOCC3)cc2)nnc1-c1ccco1` (stereo not given), the Potency result was “inactive”.
As for `CCOC(=O)CN1CC23C=CC(O2)C(C(=O)Nc2ccc(F)cc2)C3C1=O` (stereo not given), the entry is “inactive”; as for `Cc1ccc(CNC(=O)c2ccc(CS(=O)Cc3cccc(Cl)c3)o2)cc1` (stereo not given), “inactive”.
